# About 770 (0.77%) of roughly 100,000 compounds were called active. Cut-off read from the data, not from the text of the source: active = inhibition above about 50%; inactive = the rest. For the sample, actives were picked, then their nearest neighbours and some compounds at random.
# Molecular target: Gag-Pol polyprotein (Human immunodeficiency virus type 1 group M subtype B (isolate HXB2)) (UniProt P04585)
# Assay: RNase H inhibition, HIV 1 Gag Pol polyprotein, FRET biochemical assay, screening (AID 372)
# Conditions: HIV-1 RT RNase H, FRET RNA/DNA substrate fluorescence; at 10 µM; active compounds read high
row,Structure (SMILES),inhibition
1,Cc1cc(Br)ccc1N1C(=O)c2ccc(-c3nc4ccccc4c(=O)o3)cc2C1=O,59% (active)
2,CCOC(=O)C1=C(c2ccccc2)S/C(=C2/C(=S)C(C)(C)N(C(C)=O)c3ccc(C)cc32)S1,24% (inactive)
3,CN(c1ccc(C(=O)Nc2cc(Cl)ccc2Cl)cc1)S(=O)(=O)c1ccccc1,54% (active)
4,O=C(CSc1nc2ccc(N3C(=O)c4ccccc4C3=O)cc2s1)c1ccc(F)cc1,43% (inactive)
5,CCOC(=O)c1c(NC(C)=O)sc2c1CCN(C(=O)OCC)C2,9% (inactive)
6,CCc1c(C)sc(NC(=O)C2CCCCC2C(=O)O)c1C(N)=O (stereo not drawn),48% (inactive)
7,CCOc1ccc(/C=C(/C#N)c2nc3ccccc3[nH]2)cc1OC,0% (inactive)
8,O=C1C(=O)N(c2ccc(Br)cn2)C(c2ccccc2[N+](=O)[O-])/C1=C(/O)c1ccccc1 (stereo not drawn),4% (inactive)
9,Cc1cc(C)cc(N(CC(=O)NCCSCc2ccc(Cl)cc2)S(C)(=O)=O)c1,57% (active)
10,C=CCOc1ccc(C=O)cc1I,25% (inactive)
11,Cc1cc(C)c2nc3s/c(=C\c4cccc([N+](=O)[O-])c4)c(=O)n3c2c1,10% (inactive)
12,CCN(CC)CCN1C(=O)C(=O)/C(=C(/O)c2ccccc2)C1c1cccc([N+](=O)[O-])c1 (stereo not drawn),1% (inactive)
13,Cc1cc(C=C2C(=O)NC(=S)NC2=O)c(C)n1-c1cccc(Cl)c1,28% (inactive)
14,O=C(Nc1ncc(S(=O)(=O)c2ccc([N+](=O)[O-])cc2)s1)c1ccc(Cl)cc1Cl,6% (inactive)
15,O=C(Nc1ccc2nn(-c3ccc(Cl)cc3)nc2c1)c1ccc([N+](=O)[O-])cc1,31% (inactive)
16,CN1C(=O)S/C(=C/c2ccc(OCc3ccccc3C#N)c(Br)c2)C1=O,39% (inactive)
17,O=C1c2cccc3c([N+](=O)[O-])ccc(c23)C(=O)N1c1ccc(O)cc1,13% (inactive)
18,COc1ccc(NC(=O)C2CC(C)=C(C)CC2C(=O)O)cc1 (stereo not drawn),2% (inactive)
19,COc1ccc(C2=CC(=O)C=CC2=O)cc1,75% (active)
20,COc1ccc(CCN(C)C2CC(=O)N(c3ccc(F)cc3)C2=O)cc1OC (stereo not drawn),0% (inactive)
21,CCOc1cc(C(=O)NCc2ccccc2OC)cc(OCC)c1OCC,2% (inactive)
22,CC(C)(C)c1cc(C(=O)NCC(=O)OCC(=O)c2ccccc2)cc(C(C)(C)C)c1,18% (inactive)
23,O=C(NCc1ccccn1)C(=O)Nc1ccc(F)cc1,12% (inactive)
24,O=C(N/N=C/c1ccc(Cl)c([N+](=O)[O-])c1)c1cc(O)cc(O)c1,3% (inactive)
25,Cc1cc2nn(-c3ccccc3)nc2cc1NC(=O)/C=C/c1ccc(Cl)cc1,54% (active)

row,Structure (SMILES),inhibition
1,S=C(NCc1ccccc1)N/N=C/c1ccco1,22% (inactive)
2,Cc1cccc(N2C(=O)NC(=O)/C(=C\c3cccn3-c3ccc(Br)cc3)C2=O)c1,27% (inactive)
3,O=C(NC(=S)Nc1ccc2oc(-c3cc(Cl)ccc3Cl)nc2c1)c1ccc(F)cc1,19% (inactive)
4,O=C(c1ccccc1)c1cccc(NC(=O)C2CCCCC2)c1,51% (active)
5,O=C(NC(=S)Nc1ccc(O)c(-c2nc3ccccc3s2)c1)c1cccs1,19% (inactive)
6,Cc1cc(/C=C2\C(=O)NC(=O)N(c3ccc(Br)cc3)C2=O)c(C)n1-c1cccnc1,2% (inactive)
7,CCC(Oc1ccccc1)C(=O)Nc1cc(Cl)ccc1OC (stereo not drawn),56% (active)
8,CCOc1ccc(C(=O)NC(=S)Nc2ccc3oc(-c4ccc(C)cc4)nc3c2)cc1Cl,10% (inactive)
9,O=C(Nc1ccccc1NC(=O)c1ccccc1)c1ccccc1,0% (inactive)
10,S=c1[nH]c2ccccc2n1CCOc1ccc(Cl)cc1,39% (inactive)
11,CCCOc1ccc(/C=C2\C(=O)N(c3ccc(S(N)(=O)=O)cc3)N=C2C)cc1OC,6% (inactive)
12,COc1cccc(/C=N/N2CCN(Cc3cccc4ccccc34)CC2)c1O,8% (inactive)
13,Cc1ccc(C)c(OCCOc2ccc(/C=C3\SC(=S)NC3=O)cc2)c1,43% (inactive)
14,CCCC(=O)Nc1ccc(N2CCOCC2)c(Cl)c1,0% (inactive)
15,CCC(C)NC(=O)CSCc1ccccc1Cl (stereo not drawn),0% (inactive)
16,Cc1ccc(NC(=O)CSc2nc3ccccc3s2)cc1C,41% (inactive)
17,CCc1ccc(N2C(=O)/C(=C/c3ccc(-c4ccc(F)cc4)o3)C(=O)NC2=S)cc1,26% (inactive)
18,Cc1ccc(C)n1-c1ccc(Cl)cc1C(=O)O,16% (inactive)
19,O=C(COc1ccc2ccccc2c1)N/N=C/c1ccccc1Br,13% (inactive)
20,Cc1ccc2cccc(OS(=O)(=O)c3ccc(Cl)cc3C)c2n1,43% (inactive)
21,Cc1cc(C)c(/C(O)=C/c2nc3ccccc3oc2=O)c(C)c1,0% (inactive)
22,N#C/C(=C/c1ccc(Cl)cc1)C(=O)Nc1cccc(Br)c1,15% (inactive)
23,CCCOC(=O)C1=C(C)NC(=O)NC1c1cccc2ccccc12 (stereo not drawn),4% (inactive)
24,CCc1c(C)c(C#N)c2nc3ccccc3n2c1Nc1ccc(N(CC)CC)cc1,30% (inactive)
25,CC1=NN(c2ccc(C)cc2)C(=O)/C1=C/c1ccc(-c2ccc(Cl)c(C(=O)O)c2)o1,24% (inactive)

row,Structure (SMILES),inhibition
1,O=C(/C=C/c1ccco1)Nc1nc2ccc(Br)cc2s1,59% (active)
2,Cc1ccc(/C=C2/SC(=S)N(CCC(=O)Nc3ccc([N+](=O)[O-])cc3)C2=O)cc1,10% (inactive)
3,CCOc1ccc(C(=O)Nc2cccc(S(N)(=O)=O)c2)cc1Br,4% (inactive)
4,O=C(COc1ccc([N+](=O)[O-])cc1)Nc1ccc2oc(-c3ccccc3Cl)nc2c1,53% (active)
5,Cc1ccccc1C(=O)Nc1ccc2c(c1)C(=O)c1ccccc1C2=O,18% (inactive)
6,S=C(NCCc1ccccn1)Nc1ccc(Cl)c(Cl)c1,59% (active)
7,CC(Nc1cc(Cl)ccc1[N+](=O)[O-])c1ccc(Br)cc1 (stereo not drawn),54% (active)
8,Brc1ccc(/C=N/Nc2ncnc3c2cnn3-c2ccccc2)cc1,6% (inactive)
9,COc1ccc(/C=C2/SC(=O)N(CC(=O)Nc3ccc(C)c(C)c3)C2=O)cc1OC,22% (inactive)
10,COc1cccc(OCCOc2c(Cl)cc(/C=C3/SC(=S)NC3=O)cc2OC)c1,23% (inactive)
11,Cc1nn(C)c(C)c1Sc1ccc(Br)cc1,37% (inactive)
12,COc1cccc(OCCCN2CCCC2)c1,13% (inactive)
13,COc1cc2ccccc2cc1C(=O)Nc1ccc(Cl)c(Cl)c1,24% (inactive)
14,COc1ccccc1CNC(=O)c1cccc(C)c1,2% (inactive)
15,O=C(COc1ccc(Cl)cc1)Oc1ccc2c(c1)oc(=O)c1ccccc12,54% (active)
16,Cc1oc2c(C)c(O)ccc2c(=O)c1-c1ccccc1Cl,12% (inactive)
17,Cn1c2ccccc2c2nnc(SCCN3CCOCC3)nc21,0% (inactive)
18,Cc1ccc(C)n1-c1ccc(C(=O)O)cc1O,8% (inactive)
19,Cc1cc(OCC(=O)Nc2ccccn2)cc(C)c1Cl,2% (inactive)
20,CCC(=O)Nc1cc(-c2nc3cc(Cl)ccc3o2)ccc1C,0% (inactive)
21,Cc1c(-c2ccc(/C=N/N=C3/NC(=O)CS3)o2)ccc([N+](=O)[O-])c1C,45% (inactive)
22,COc1ccc(Cc2nc3ccccc3c(=O)n2/N=C/c2cccs2)cc1OC,23% (inactive)
23,Nc1ccc[n+](CC(=O)c2ccccc2)c1,2% (inactive)
24,O=[N+]([O-])c1ccc(Cl)cc1NC(c1ccccc1)c1ccccc1,12% (inactive)
25,COc1ccc(N=C(C)c2cc(Cl)ccc2O)cc1,31% (inactive)

row,Structure (SMILES),inhibition
1,Cc1ccc(C(=O)Nc2cc(C)cc(C)c2)cc1,0% (inactive)
2,O=[N+]([O-])c1ccccc1S(=O)(=O)Nc1ccc(S(=O)(=O)N2CCOCC2)cc1,51% (active)
3,COc1ccc(C(=O)NNC(N)=S)cc1,0% (inactive)
4,CC(C)=C1C2CCC1C(C(=O)NCc1ccccc1)C2C(=O)O (stereo not drawn),0% (inactive)
5,CCOC(=O)C1=C(O)/C(=C/c2ccc(O)c(OC)c2)SC1=Nc1ccccc1,50% (active)
6,CCN1C(=O)/C(=C2\SC(=S)N(CC(=O)O)C2=O)c2ccccc21,7% (inactive)
7,COc1ccccc1-n1c(C=C2C(=O)N(Cc3ccccc3)c3ccccc32)nc2ccccc2c1=O,9% (inactive)
8,CC(c1ccccc1)c1nnc(NC(=O)Nc2ccc(Cl)cc2Cl)s1 (stereo not drawn),36% (inactive)
9,Cc1ccc(Sc2ccc(/C=C3/SC(=S)N(C)C3=O)o2)cc1,45% (inactive)
10,S=C(Nc1ccc2nccnc2c1)Nc1cccc2ccccc12,27% (inactive)
11,COc1cc(C(=O)Nc2ccc(/C=C/C(=O)c3ccccc3)cc2)cc(OC)c1OC,63% (active)
12,COC(=O)C1=C(C)NC2=C(C(=O)CC(c3ccc(OC)cc3)C2)C1c1cccc(OC)c1OC (stereo not drawn),11% (inactive)
13,COc1cc(/C=N/N2C(=O)c3cccc4cccc(c34)C2=O)cc(I)c1O,13% (inactive)
14,COc1cccc(N2C(=O)/C(=C/c3ccc(O)c(O)c3)SC2=S)c1,75% (active)
15,CCCCCOC(=O)C1=C(C)NC(=O)NC1c1ccc(Br)cc1 (stereo not drawn),20% (inactive)
16,Cc1cccc(N2C(=O)NC(=O)/C(=C/c3cccn3-c3ccc([N+](=O)[O-])cc3)C2=O)c1,54% (active)
17,COc1ccc(C(=O)Nc2ccc3oc(-c4ccccc4)nc3c2)cc1Cl,4% (inactive)
18,Cc1ccc(N2C(=O)/C(=C/c3ccc(O)cc3)C(=O)NC2=S)cc1,6% (inactive)
19,O=[N+]([O-])c1ccc(C2Nc3c(cccc3[N+](=O)[O-])C3C=CCC32)cc1 (stereo not drawn),35% (inactive)
20,Cc1sc2nc(-c3ccccc3)[nH]c(=O)c2c1C,10% (inactive)
21,COc1ccccc1/C=C1/C(=O)N(c2ccc(Cl)c(Cl)c2)N=C1C,3% (inactive)
22,Nc1ccc(C2=Nc3cccc4cccc(c34)N2)cc1,56% (active)
23,CCSc1nnc(NC(=O)COc2ccc(Cl)cc2Cl)s1,22% (inactive)

# Reference: PubChem BioAssay AID372 (MTDP, 2006)
